The values below come from PubChem BioAssay AID2685 (National Center for Advancing Translational Sciences (NCATS), 2010).

About 2,100 (0.66%) of roughly 320,000 compounds were called active. Not shown: some 53% with an inconclusive outcome. The sample holds actives, similar compounds and a random draw of the others, so the mix is not that of the screen. Calls come from the whole dose curve; as a rule, active = well fitted inhibition curve with a large enough effect in the signal ratio, with a control signal flat (not every such curve was filed as active); inconclusive = small, poorly fitted or top-dose-only effect, or effect the other way, or a change in a side signal; inactive = flat fitted curve, though single readings scatter; the % refers to the signal ratio.
Potency is the fitted concentration of half-maximal effect.

The experiment in a line: qHTS Assay for Lipid Storage Modulators in Drosophila S3 Cells.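 For cell number change: cells counted by Cell Tracker Red CMTPX staining in the red channel.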 For lipid storage change, negative = inhibition: % is set by controls: 0 for no effect and ±100 for the full control effect. The following applies: BODIPY lipid droplet fluorescence, 18-24 h, cells fed with added oleic acid; cell number change: measured here: cell count max response; series mostly up to 46.1 µM; lipid storage change, negative = inhibition: at the top concentration. An outline of the steps:
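Laser-scanning cytometry quantifies lipid droplet accumulation (500–530 nm total intensity; droplet/cell object ratio) in oleic acid-fed (400 uM added) Drosophila S3 cells treated with a concentration series. 20 uM Triacsin C defined 100% inhibition.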
On to `Nc1cc(C(=O)O)c(Oc2ccc(Cl)cc2Cl)cc1C(=O)O`, for which the “lipid storage change, negative = inhibition” value is -11.9% (inactive) and the cell number change is -11.5%. On to `COc1ccc(CCNC(=O)CSc2ccc(-c3ccccc3)nn2)cc1`, for which the “lipid storage change, negative = inhibition” value was -1.45% (inactive) and the cell number change was 2.87%. For `CS(=O)(=O)N(CC(=O)N1CCN(c2ccccc2F)CC1)C1CCCCC1` the same measures were -6.61% (inactive) and -9.38%. Consider `COc1ccc(Cl)cc1S(=O)(=O)N1CCC(C(=O)NCC2CCCO2)CC1` (stereo not given), for which the result was inactive and the cell number change turned out to be 6.08%.

Consider `COc1cccc2sc(NNC(=O)COc3ccccc3)nc12`, for which the cell number change was 5.71% and the lipid storage change, negative = inhibition was -1.29% [at 9.22 µM] (inactive). As to `COc1ccc2c(c1)cc(C(=O)N[C@@H](Cc1ccccc1)C(=O)O)n2C`, the molecule was classed as inactive. `CC(Nc1nc2ncn(Cc3ccccc3)c2c(=O)[nH]1)C(=O)O` (stereo not given): the “lipid storage change, negative = inhibition” value was 1.98% (inactive) and the cell number change was -0.475%. For `COCC(C)N1CCC(n2nccc2NC(=O)c2ccc3c(c2)OCO3)CC1` (stereo not given) the same measures were 17.5% (inactive) and 11.7%. On to `CCC(CC)NC(=O)COC(=O)c1ccc2c(c1)C(=O)N(Cc1ccco1)C2=O`, for which the “lipid storage change, negative = inhibition” value was -29.9% (inactive) and the cell number change is -0.427%.

As for `CC(=O)N1N=C(c2ccc(Cl)cc2)CC1c1ccco1` (stereo not given), the “lipid storage change, negative = inhibition” value was 26.9% (inactive) and the cell number change is 10.2%.

For `CNC(=O)Nc1cccc(C(F)(F)F)c1`, the “lipid storage change, negative = inhibition” value was 10.6% (inactive) and the cell number change is 3.39%. Consider `O=C(O)c1ccc(COc2ccc(Cl)cc2)o1`, for which the Potency is 25.9 µM (active) and the cell number change is -10.6%. Regarding `O=C(CCCn1c(=O)[nH]c2ccsc2c1=O)N1CCN(c2ccccn2)CC1`, the “lipid storage change, negative = inhibition” value is -23.2% (inactive) and the cell number change is -2.15%. For `CCSc1nnc2nc3[nH]c4c(C)cccc4c3nn12` the same measures were 3.26% (inactive) and 0.802%. With `N#C/C(=C(/O)c1ccc([N+](=O)[O-])o1)c1nc2ccccc2[nH]1`, the molecule was classed as inactive and the cell number change is -1.26%. In the case of `Cc1nc(NS(=O)(=O)c2ccccc2)sc1NC(=O)Nc1ccc(Cl)cc1`, the result was inactive and the cell number change is 3.01%. On to `CCOC(=O)c1nnn(-c2nonc2N)c1CSc1nnc(N)s1`, for which the molecule was classed as inactive. With `O=C(CN1C(=O)/C(=C2\SC(=S)N(C3CCS(=O)(=O)C3)C2=O)c2ccccc21)Nc1ccccc1` (stereo not given), the “lipid storage change, negative = inhibition” value was 3.37% (inactive) and the cell number change was -3.03%. Turning to `COc1ccc2c(c1)c(CC(=O)O)c(C)n2C(=O)c1ccc(Cl)cc1`, the “lipid storage change, negative = inhibition” value is -2.62% (inactive) and the cell number change was found to be 3.94%.

For `O=C(CSc1ccccc1)Nc1nnc(COc2ccc(Cl)cc2)s1`, the Potency was 9.2 µM (active) and the cell number change is -4.77%. In the case of `CCCCN(CC)C(=O)c1n[nH]c(=O)c2ccccc12`, the Potency is 29.1 µM (active) and the cell number change is -6.59%. `Cc1ccsc1C(=O)OCC(=O)NC1CCS(=O)(=O)C1` (stereo not given): the outcome was inactive and the cell number change was 0.0545%. Consider `COc1ccc(OCCCCOc2ccccc2Cl)cc1`, for which the “lipid storage change, negative = inhibition” value was -0.0266% (inactive) and the cell number change was 0.395%. `COc1cc(NC(=O)c2cccc([N+](=O)[O-])c2)ccc1NC(=O)c1ccco1`: the molecule was classed as inactive and the cell number change is -8.46%. In the case of `O=C(Cc1c(Cl)cccc1Cl)Nc1ccc(S(=O)(=O)Nc2ncccn2)cc1`, the result was inactive and the cell number change stood at 17.5%.

For the molecule `CCOc1ccc(NC(=O)CNS(=O)(=O)c2c(C)cc(C)cc2C)cc1`, the Potency is 0.92 µM (active). Take `COCCNC(=O)c1ccc2c(c1)S(=O)(=O)c1cc(Cl)ccc1C2=O`: the Potency is 5.8 µM (active) and the cell number change was 9.21%. For `O=C1CN(c2nc(-c3cccs3)nc3sc4c(c23)CCCC4)CCN1` the same measures were 1.64 µM (active) and -27.1%. Turning to `COc1ccc(N2C(=O)C3CCCN3C2c2cccs2)cc1` (stereo not given), the Potency was 8.2 µM (active). `CCn1nc(C)cc1C(=O)N1CCc2c([nH]c3ccccc23)C1c1cc(F)ccc1F` (stereo not given): the “lipid storage change, negative = inhibition” value was -9.5% (inactive) and the cell number change is 8.47%. For `COc1ccc(NC(=O)C2CCCCN2N)cc1OC` (stereo not given), the “lipid storage change, negative = inhibition” value is -0.29% (inactive) and the cell number change was -2.19%.

For the molecule `N#CCN1CCC/C1=C\[N+](=O)[O-]`, the outcome was inactive and the cell number change was 11.9%.

With `O=C(Nc1ccc(CN2CCOCC2)cc1)c1ccc(-c2cccc([N+](=O)[O-])c2)o1`, the Potency was 8.2 µM (active) and the cell number change is -29.5%. Take `Cc1cccc(OCC(=O)Nc2ccc3c(c2)nc(CCN2CCCCC2)n3C)c1`: the molecule was classed as inactive.

As for `COc1cc(NC2CCCCC2O)c2nc(-c3ccc(Cl)cc3)ccc2c1` (stereo not given), the Potency is 14.6 µM (active) and the cell number change was -29.8%. Turning to `COc1ccc(N2C(=O)CC(NC3CCCCNC3=O)C2=O)cc1` (stereo not given), the “lipid storage change, negative = inhibition” value is -4.85% (inactive) and the cell number change was 5.19%. `Cc1ccccc1-n1nc2c(c1NC(=O)c1cccs1)CS(=O)(=O)C2`: the call was inactive. Take `NC(=O)Cn1nc([N+](=O)[O-])nc1Oc1ccccc1C(=O)N1CCOCC1`: the Potency was 14.6 µM (active) and the cell number change came to -24.1%. As to `CCOC(=O)N1CCN(c2ncc(C(F)(F)F)cc2Cl)CC1`, the “lipid storage change, negative = inhibition” value is 28.3% (inactive) and the cell number change is 23.9%. As to `O=c1ccc2c([nH]1)CCCCCCCCCC2`, the call was inactive and the cell number change is 10%. Take `CCCCc1ccc(CC(=O)Nc2cc(S(=O)(=O)N3CCOCC3)ccc2O)cc1`: the Potency is 20.6 µM (active) and the cell number change is -16.2%. With `Cc1ccc(NC(=O)CN2CCN(Cc3ccccc3)CC2)cc1`, the “lipid storage change, negative = inhibition” value is 5.7% (inactive).

With `CCCC(C)n1[nH]c(=O)cc1N` (stereo not given), the “lipid storage change, negative = inhibition” value is 2.48% (inactive) and the cell number change was 0.134%.

Regarding `COc1nc(NCCN2CCOCC2)nc(Nc2ccccc2)n1`, the molecule was classed as inactive and the cell number change is -13.7%. On to `O=C(c1ccccc1)N1CCN(CC(O)COC2CCCCC2)CC1` (stereo not given), for which the molecule was classed as inactive and the cell number change was 4.36%.

Consider `CCC(C)C(NC(=O)OCc1ccccc1)C(=O)NC(Cc1ccc(O)cc1)C(=O)OC` (stereo not given), for which the “lipid storage change, negative = inhibition” value is 4.97% (inactive) and the cell number change amounted to 15.2%.
